Source: PubChem
Rows were chosen to be rich in hits. Some 2.4% of all compounds tested hit in one or more screens of this group.
FEN1 inhibitor: qHTS Assay for the Inhibitors of Human Flap endonuclease 1 (FEN1). Potency, µM (highest dose often 114 µM), inactives show top-dose activity change, negative = inhibition, hits mostly inhibitors. Recombinant FEN1 flap cleavage, fluorescence, 15 min. 390,000 compounds, 0.35% hits. P39748; further: on the % scale 0 is the no-effect control and ±100 the full control effect; nearly all actives have a fitted effect of over 65% in size
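Steps: FEN1 (10 nM) dispensed; compound added by pin tool; 15 min at room temperature; substrate added to 50 nM final; reads at 0 min and 15 min; data normalized and fitted (four-parameter Hill).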
POLK inh: qHTS for Inhibitors of Polymerase Kappa; purified Pol kappa, fluorescent DNA synthesis assay, 10 min; DNA polymerase kappa (Homo sapiens), Q9UBT6; 400,000 compounds, 0.53% hits; Potency, µM (top dose mostly 107 µM), for the others: at the top dose activity, negative = inhibition, most hits filed as inhibitors; further: on the % scale 0 is the no-effect control and ±100 the full control effect
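10 nM Pol kappa preincubated 15 min at room temperature with compounds, then reaction started with substrate at 50 nM final. Fluorescence read kinetically at 0 and 10 min; buffer-only wells served as negative control.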
WRN helicase inh: qHTS for Inhibitors of WRN Helicase | Bifunctional 3'-5' exonuclease/ATP-dependent helicase WRN (Homo sapiens), Q14191 | WRN helicase unwinding, fluorescent forked duplex, kinetic | Potency, µM (doses to about 114 µM), for the others: top-dose activity change, negative = inhibition, actives largely listed as inhibitors | 360,000 compounds, 0.46% hits | AID 651768, 2012; further: on the % scale 0 is the no-effect control and ±100 the full control effect; nearly all actives have a fitted effect of over 55% in size
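WRN at 20 nM final preincubated with compound 15 min at room temperature; reaction started with 100 nM fluorophore/quencher forked duplex oligonucleotide and 2 mM ATP final. Unwinding followed kinetically by red fluorescence (ex 525, em 598 nm).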
POLI inh: qHTS for Inhibitors of Polymerase Iota. Pol iota fluorescent replication assay, 10 min. Potency, µM (series often up to 115 µM), inactives show at the highest dose activity, negative = inhibition, most hits filed as inhibitors. 390,000 compounds, 1% hits
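Fluorescent replication assay read twice, at 0 min and 10 min after adding 50 nM (final) substrate. Enzyme (10 nM) and compounds were first incubated 15 min at room temperature; enzyme-free buffer wells were negative controls.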
Pol eta inh: qHTS for Inhibitors of Polymerase Eta; AID 588591, 2011; Potency, µM (doses to about 114 µM), without a hit: at the top dose activity change, negative = inhibition, usual class: inhibitors; recombinant Pol eta, fluorescent DNA replication assay; 390,000 compounds, 1.2% hits; DNA polymerase eta (Homo sapiens), Q9Y253; further: on the % scale 0 is the no-effect control and ±100 the full control effect
Target sequence (Q9Y253 whole entry, looked up): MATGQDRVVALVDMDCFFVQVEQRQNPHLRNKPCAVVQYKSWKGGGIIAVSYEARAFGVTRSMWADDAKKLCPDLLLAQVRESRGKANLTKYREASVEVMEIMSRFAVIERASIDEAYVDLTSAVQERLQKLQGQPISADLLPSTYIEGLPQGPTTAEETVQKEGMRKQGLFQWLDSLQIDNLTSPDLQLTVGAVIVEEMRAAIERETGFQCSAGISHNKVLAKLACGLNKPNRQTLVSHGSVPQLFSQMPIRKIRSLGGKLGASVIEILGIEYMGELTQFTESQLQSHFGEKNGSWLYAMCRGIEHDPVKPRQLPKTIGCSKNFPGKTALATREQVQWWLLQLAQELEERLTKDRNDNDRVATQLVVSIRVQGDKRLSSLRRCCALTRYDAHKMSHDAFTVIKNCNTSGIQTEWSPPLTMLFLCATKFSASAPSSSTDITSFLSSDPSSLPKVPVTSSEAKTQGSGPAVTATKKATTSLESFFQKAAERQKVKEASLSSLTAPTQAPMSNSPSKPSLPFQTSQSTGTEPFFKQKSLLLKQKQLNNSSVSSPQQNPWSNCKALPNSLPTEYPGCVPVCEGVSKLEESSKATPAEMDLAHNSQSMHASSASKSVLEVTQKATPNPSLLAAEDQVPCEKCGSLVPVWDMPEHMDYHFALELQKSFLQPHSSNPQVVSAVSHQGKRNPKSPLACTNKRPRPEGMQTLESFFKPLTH
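Pol eta at 10 nM preincubated with compounds 15 min at room temperature; reaction started with fluorescent substrate (50 nM final) and read kinetically at 0 and 10 min.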
Pol beta inh: qHTS Assay for Inhibitors of DNA Polymerase Beta. P06746. Pol beta primer extension/strand displacement, fluorescence kinetic. Potency, µM (highest dose often 114 µM), without a hit: at the top dose activity change, negative = inhibition, hits mostly inhibitors. 340,000 compounds, 1.3% hits. AID 485314, 2010; further: on the % scale 0 is the no-effect control and ±100 the full control effect
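Preincubation: enzyme (10 nM) with compound, 15 min, RT. Reaction: substrate added to 50 nM final. Reads: 0 and 10 min. Analysis: normalized, Hill fit.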
Active calls of the source: *; ! = a repeat was not active; [ ] = remark or other dose. The call rests on the fitted dose curve; in most records, active means well fitted curve in the direction sought with a large enough effect; inconclusive means small, poorly fitted or top-dose-only effect, or another doubt; inactive means no such curve, though single readings can be large; an effect the other way counts as inactive or inconclusive. Potency means the concentration at half of the fitted maximal effect.

For COc1ccc(N(Cc2cccs2)C(=O)c2ccc(Br)o2)cc1 the results were FEN1 inhibitor 3.3%, POLK inh -20.5%, POLI inh 0.5%, Pol eta inh -16.7% and Pol beta inh -23.0%.
Screening CCc1ccc(CNC(=O)C2CCCN(S(=O)(=O)c3ccc4c(ccn4C)c3)C2)cc1 (stereo not given) returned FEN1 inhibitor 12.7%, POLK inh -10.9%[60.1 µM], POLI inh 7.0%, Pol eta inh -11.1% and Pol beta inh 5.1%.
For COc1ccc2ccccc2c1C1CC(=O)N2CN(Cc3ccco3)CSC2=C1C#N (stereo not given) the results were FEN1 inhibitor inconclusive, POLK inh -42.5%, WRN helicase inh -11.2%, POLI inh inconclusive, Pol eta inh 89.1µM* and Pol beta inh 50.1µM*.
O=C1NN(C(=O)Nc2ccc(Br)cc2)C(c2ccccc2)C1c1ccccc1 (stereo not given) was read as POLK inh 6.9%[60.1 µM].
For Cc1ccnc(NS(=O)(=O)c2ccc(N3C(=O)c4ccccc4C3=O)cc2)n1 the results were FEN1 inhibitor -0.9%, POLK inh -3.0%, WRN helicase inh -10.8%, POLI inh 11.3%, Pol eta inh -15.7% and Pol beta inh 28.3%.
Screening CC(=O)C1CCC2C3CCC4=CC(=O)CC[C@@]4(C)C3CC[C@]12C (stereo not given in full) returned POLK inh -4.3%[60.1 µM].
`Oc1ccc(-c2csc(Nc3ncccn3)n2)cc1O` gave FEN1 inhibitor inconclusive, POLK inh -26.7%, WRN helicase inh inconclusive, POLI inh 31.6µM*, Pol eta inh 1.1% and Pol beta inh inconclusive.
`COc1ccc(NC(=O)CSc2nc(-c3ccco3)nc3cc(=O)[nH]n23)cc1Cl` gave FEN1 inhibitor -17.6%, POLK inh -37.2%, WRN helicase inh -7.7%[11.6 µM], POLI inh 79.4µM*, Pol eta inh inconclusive and Pol beta inh -33.9%.
For CN(C)c1ccc(CNC(=O)c2ccc3nc(Cc4ccccc4)oc3c2)cc1 the results were FEN1 inhibitor 0.9%, POLK inh -12.5%[60.1 µM], POLI inh 28.2µM*, Pol eta inh -11.5% and Pol beta inh 0.2%.
Screening O=[N+]([O-])c1cccc(CN2C(COCc3ccccc3)CCC=CS2(=O)=O)c1 (stereo not given) returned FEN1 inhibitor 12.7%, POLK inh -4.4% and POLI inh 8.2%.
`O=C(CN1CCOCC1)Nc1ccccc1C(=O)O` gave FEN1 inhibitor -6.9%, POLK inh -7.0%, WRN helicase inh 0.5%[57.1 µM], POLI inh 79.4µM*, Pol eta inh -3.9% and Pol beta inh 0.9%.
CCC1=C(c2ccc(C)cc2)S(=O)(=O)N=C1N1CCC(C(=O)Nc2ccccc2C(=O)OC)CC1 was read as FEN1 inhibitor -6.4%, POLK inh 0.0%, POLI inh 13.8% and Pol beta inh 3.1%.
CC(=O)Nc1ccc(NC(=O)c2cc(S(=O)(=O)N3CCCCC3)ccc2C)cc1 was read as FEN1 inhibitor -11.1%, POLK inh -5.9%, WRN helicase inh 0.6%, POLI inh inconclusive and Pol eta inh -13.4%.
CC(C)(C)C1CCc2c(sc3nnn(CCOc4ccccc4)c(=O)c23)C1 (stereo not given) was read as FEN1 inhibitor 8.1%, POLK inh -10.1%, POLI inh -9.5% and Pol beta inh 25.1µM*.
FC(F)(F)c1cccc(-c2noc(-c3cc(-c4ccccc4)c(C(F)(F)F)s3)n2)c1 was read as POLK inh 14.6%[60.1 µM].
Screening Cc1cc(=O)n2[nH]c(-c3ccsc3-n3c(C)ccc3C)cc2n1 returned FEN1 inhibitor inconclusive, POLK inh 28.2µM*, WRN helicase inh inconclusive, POLI inh 7.94µM*, Pol eta inh 7.94µM* and Pol beta inh inconclusive.
Screening Cn1c(=O)c2c(-c3ccccc3Cl)n(-c3cc(Cl)ccc3O)cc2n(C)c1=O returned FEN1 inhibitor 1.7%, POLK inh -5.4%, POLI inh -23.5%, Pol eta inh -15.4% and Pol beta inh -10.2%.
Screening COc1ccc(C2CC(c3ccccc3)Oc3c(C)ccc(C)c32)cc1 (stereo not given) returned FEN1 inhibitor -0.4%, POLK inh -16.4% and POLI inh 12.4%.
`Cn1c(CCNC(=O)C2CCCCC2)nc2cc(NC(=O)c3cccs3)ccc21` gave FEN1 inhibitor -3.1%, POLK inh 1.0%, WRN helicase inh -12.5%, POLI inh 89.1%, Pol eta inh 2.6% and Pol beta inh 39.8µM*.
Screening COC(=O)C1=C[C@@H](C(=O)OC)C2C3=C(C(=O)[C@@]2(C)NC(=O)c2ccccc2)[C@H](C)[C@@H]2C(=O)N(C)C(=O)[C@@H]2[C@@H]3C1 (stereo not given in full) returned FEN1 inhibitor -7.6%, POLK inh -0.2% and POLI inh inconclusive.
Screening c1nc2nc(Nc3ccc(N4CCOCC4)cc3)nc(NC3CCCCC3)c2[nH]1 returned POLK inh -7.3%[60.1 µM].
Screening Cc1ccc(-c2nc3cc(Cl)ccc3o2)cc1NC(=O)COc1ccc(F)cc1 returned FEN1 inhibitor -0.4%, POLK inh -4.3%, POLI inh 25.4% and Pol beta inh 29.9%.
`Cc1ccc2c(CC(=O)N(Cc3ccc(N(C)C)cc3)Cc3ccco3)coc2c1C` gave FEN1 inhibitor -0.1%, POLK inh -15.2%, POLI inh -5.2%, Pol eta inh -6.6% and Pol beta inh 3.3%.
`Cc1ccc(N2C(=O)[C@@H]3[C@H](C2=O)C2c4ccccc4C=CN2[C@@H]3C(=O)c2ccco2)c(C)c1` (stereo not given in full) gave FEN1 inhibitor -0.9%, POLK inh -23.0%, WRN helicase inh -28.0%, POLI inh inconclusive, Pol eta inh 28.2µM* and Pol beta inh 20.8%.
For C[C@H](Cc1ccc(O)c(O)c1)[C@@H](C)Cc1ccc(O)c(O)c1 the results were POLK inh 1.68µM*, POLI inh 1.78µM*!, Pol eta inh 3.16µM* and Pol beta inh 0.794µM*.
COc1cc(OC)c(/C=C/c2ccc3ccccc3[n+]2C)c(OC)c1 was read as FEN1 inhibitor 25.1µM*, POLK inh -33.3% and POLI inh inconclusive.
`CC(=O)N=C1SC2CS(=O)(=O)CC2N1c1ccc(-c2nc3ccc(C)cc3s2)cc1` (stereo not given) gave Pol beta inh -2.9%.
